Where a name gives a salt, the structure may show the parent alone.
System: HL-1
Assay: relative cell viability (CellTiter-Glo) vs DMSO control (% of DMSO control); higher = more viable cells
Method in brief: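 HL-1 mouse atrial cardiomyocytes were plated in 384-well plates at 1000 cells per well together with compounds at 40, 200, 1000 or 5000 nM in 0.01% DMSO. One day later, cells went to a hypoxic workstation (1% O2) for 48 h, then were reoxygenated for 24 h in a normal incubator, or stayed in normoxia for the same time. Cell viability was read by CellTiter-Glo luminescence and normalised to vehicle-treated control cells.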

[1] = oxygen condition: hypoxia 48 h (1% O2) + reoxygenation 24 h, 40 nM
[2] = oxygen condition: hypoxia 48 h (1% O2) + reoxygenation 24 h, 200 nM
[3] = oxygen condition: hypoxia 48 h (1% O2) + reoxygenation 24 h, 1000 nM
[4] = oxygen condition: hypoxia 48 h (1% O2) + reoxygenation 24 h, 5000 nM
[5] = oxygen condition: normoxia 72 h, 40 nM
[6] = oxygen condition: normoxia 72 h, 200 nM
[7] = oxygen condition: normoxia 72 h, 1000 nM
[8] = oxygen condition: normoxia 72 h, 5000 nM

SMILES | relative cell viability [1] | relative cell viability [2] | relative cell viability [3] | relative cell viability [4] | relative cell viability [5] | relative cell viability [6] | relative cell viability [7] | relative cell viability [8]
CCC(=O)O[C@@H](O[P@](=O)(CCCCc1ccccc1)CC(=O)N1C[C@H](C2CCCCC2)C[C@H]1C(=O)O)C(C)C [Fosinopril sodium] | 106 | 99.9 | 101 | 108 | 101 | 103 | 106 | 111
CCCCNc1ccc(C(=O)OCCN(C)C)cc1 [Tetracaine hydrochloride] | 97.8 | 104 | 107 | 106 | 103 | 106 | 111 | 108
Cc1ccc(C(=O)c2cc(O)c(O)c([N+](=O)[O-])c2)cc1 [Tolcapone] | 101 | 100 | 103 | 116 | 98.4 | 102 | 103 | 113
CSc1ccc2c(c1)N(CCC1CCCCN1C)c1ccccc1S2 (centres undefined) [Thioridazine HCl] | 101 | 108 | 101 | 107 | 98.9 | 101 | 98.7 | 108
CCCN(CCC)CCc1cccc2c1CC(=O)N2 [Ropinirole HCl] | 109 | 117 | 106 | 114 | 107 | 104 | 107 | 110
Nc1cc(N2CCCCC2)nc(N)[n+]1[O-] [Minoxidil] | 108 | 106 | 118 | 113 | 114 | 109 | 112 | 111
N=C(N)N/N=C/c1c(Cl)cccc1Cl [Guanabenz acetate] | 96.3 | 113 | 105 | 99.1 | 101 | 99.6 | 98.7 | 98.9
CCCCC1C(=O)N(c2ccccc2)N(c2ccccc2)C1=O [Phenylbutazone] | 100 | 104 | 93.3 | 110 | 102 | 112 | 43.1 | 112
CC(C)C(=O)Nc1ccc([N+](=O)[O-])c(C(F)(F)F)c1 [Flutamide] | 108 | 102 | 101 | 38.7 | 98.3 | 101 | 105 | 37
C=C1/C(=C\C=C2/CCC[C@]3(C)[C@@H]([C@H](C)CCCC(C)(C)O)CC[C@@H]23)C[C@@H](O)C[C@@H]1O [Calcitriol] | 90.8 | 91.2 | 92.9 | 91 | 94.5 | 92.6 | 93.6 | 89.9
CCCSc1nc(N[C@@H]2C[C@H]2c2ccc(F)c(F)c2)c2nnn([C@@H]3C[C@H](OCCO)[C@@H](O)[C@H]3O)c2n1 [Ticagrelor] | 109 | 115 | 108 | 123 | 108 | 108 | 113 | 111
O=C1N=C(O)NC1(c1ccccc1)c1ccccc1 [Phenytoin sodium] | 96.1 | 96.2 | 95.6 | 111 | 94.5 | 101 | 101 | 107
Clc1ccc2c(c1)C(N1CCNCC1)=Nc1ccccc1O2 [Amoxapine] | 102 | 100 | 104 | 109 | 98.5 | 105 | 111 | 113
OCCN1C[C@H](O)[C@@H](O)[C@H](O)[C@H]1CO [Miglitol] | 104 | 104 | 119 | 108 | 101 | 102 | 106 | 117
CCOc1nc2cccc(C(=O)OCc3oc(=O)oc3C)c2n1Cc1ccc(-c2ccccc2-c2noc(=O)[nH]2)cc1 [Azilsartan Medoxomil] | 101 | 99.2 | 116 | 116 | 93.4 | 103 | 100 | 114
CCOC(=O)C1=C[C@@H](OC(CC)CC)[C@H](NC(C)=O)[C@@H](N)C1 [Oseltamivir phosphate] | 94.9 | 99.4 | 99.5 | 111 | 103 | 101 | 105 | 111
CCCC(=O)Nc1ccc(OCC(O)CNC(C)C)c(C(C)=O)c1 (centres undefined) [Acebutolol HCl] | 102 | 108 | 107 | 114 | 104 | 107 | 106 | 116
Nc1ncn([C@H]2C[C@H](O)[C@@H](CO)O2)c(=O)n1 [Decitabine] | 103 | 104 | 94.1 | 65.4 | 101 | 104 | 91.2 | 58.2
CC1=C(C(=O)OC(C)C)C(c2cccc([N+](=O)[O-])c2)C(C(=O)OC2CN(C(c3ccccc3)c3ccccc3)C2)=C(N)N1 (centres undefined) [Azelnidipine] | 104 | 110 | 106 | 112 | 109 | 110 | 112 | 119

SMILES | relative cell viability [1] | relative cell viability [2] | relative cell viability [3] | relative cell viability [4] | relative cell viability [5] | relative cell viability [6] | relative cell viability [7] | relative cell viability [8]
CC[C@H](C)[C@H](N)C1=N[C@H](C(=O)N[C@@H](CC(C)C)C(=O)N[C@H](CCC(=O)[O-])C(=O)N[C@H](C(=O)N[C@H]2CCCCNC(=O)[C@H](CC(N)=O)NC(=O)[C@@H](CC(=O)[O-])NC(=O)[C@H](Cc3cnc[nH]3)NC(=O)[C@@H](Cc3ccccc3)NC(=O)[C@H]([C@@H](C)CC)NC(=O)[C@@H](CCCN)NC2=O)[C@@H](C)CC)CS1.[Zn+2] [Bacitracin zinc] | 95.4 | 107 | 109 | 123 | 105 | 107 | 109 | 117
CC(C)(OCc1nn(Cc2ccccc2)c2ccccc12)C(=O)O [Bindarit] | 99.2 | 99.8 | 100 | 3.69 | 96.7 | 100 | 95.7 | 3.69
c1ccc2c(CC3=NCCN3)cccc2c1 [Naphazoline hydrochloride] | 97.8 | 111 | 106 | 109 | 98.8 | 102 | 106 | 102
C[C@]12CC[C@@H]3c4ccc(O)cc4CC[C@H]3[C@@H]1CCC2=O [Estrone] | 102 | 107 | 107 | 109 | 102 | 105 | 107 | 115
C[N+](C)(C)CCCCCC[N+](C)(C)C [Hexamethonium bromide] | 101 | 99.3 | 105 | 113 | 94.2 | 96.6 | 100 | 103
CC1Cc2ccccc2N1NC(=O)c1ccc(Cl)c(S(N)(=O)=O)c1 (centres undefined) [Indapamide] | 106 | 104 | 110 | 114 | 105 | 102 | 106 | 121
CC[C@@H]1/C=C(\C)C[C@H](C)C[C@H](OC)[C@H]2O[C@@](O)(C(=O)C(=O)N3CCCC[C@H]3C(=O)O[C@H](/C(C)=C/[C@@H]3CC[C@H](Cl)[C@H](OC)C3)[C@H](C)[C@@H](O)CC1=O)[C@H](C)C[C@@H]2OC [Pimecrolimus] | 98.7 | 93.8 | 101 | 104 | 96.8 | 99.1 | 94.7 | 106
COc1cc2nccc(Oc3ccc(NC(=O)C4(C(=O)Nc5ccc(F)cc5)CC4)cc3)c2cc1OC | 109 | 112 | 111 | 115 | 112 | 110 | 107 | 120
COC(=O)[C@H]1[C@H]2C[C@@H]3c4[nH]c5cc(OC)ccc5c4CCN3C[C@H]2C[C@@H](OC(=O)c2cc(OC)c(OC)c(OC)c2)[C@@H]1OC [Reserpine] | 112 | 106 | 107 | 110 | 102 | 103 | 103 | 113
COc1ccccc1OCC(O)CN1CCN(CC(=O)Nc2c(C)cccc2C)CC1 (centres undefined) [Ranolazine] | 85 | 102 | 98 | 112 | 105 | 102 | 107 | 118
Cn1c(CNc2ccc(C(=N)N)cc2)nc2cc(C(=O)N(CCC(=O)O)c3ccccn3)ccc21 | 104 | 96 | 102 | 108 | 102 | 102 | 102 | 106
NC(CO)C(=O)NNCc1ccc(O)c(O)c1O (centres undefined) [Benserazide] | 107 | 101 | 111 | 110 | 97.3 | 104 | 102 | 107
Nc1nnc(-c2cccc(Cl)c2Cl)c(N)n1 [Lamotrigine] | 107 | 102 | 108 | 117 | 106 | 96.1 | 115 | 117
O=C(CCCN1CCN(c2ccccn2)CC1)c1ccc(F)cc1 [Azaperone] | 107 | 104 | 102 | 103 | 102 | 107 | 110 | 111
O=C1CCc2cc(OCCCCc3nnnn3C3CCCCC3)ccc2N1 [Cilostazol] | 107 | 107 | 111 | 107 | 105 | 108 | 106 | 109
CC(C)C[C@H](NC(=O)[C@@H](O)[C@H](N)Cc1ccccc1)C(=O)O [Ubenimex] | 99.1 | 95.6 | 98.2 | 103 | 101 | 98.8 | 99.7 | 108
O=C(O)CCCN1CCC(O[C@@H](c2ccc(Cl)cc2)c2ccccn2)CC1 [Bepotastine Besilate] | 112 | 108 | 111 | 120 | 113 | 115 | 115 | 131
CCCOc1ccc(C(=O)OCCN(CC)CC)cc1N [Proparacaine HCl] | 88.3 | 98.9 | 97.8 | 107 | 103 | 92.4 | 78.4 | 106
C[C@](N)(Cc1ccc(O)c(O)c1)C(=O)O [Methyldopa] | 105 | 79.3 | 104 | 103 | 98.8 | 91.9 | 102 | 109

From the supplement of paper PMC8371130
